Data as given in the supplement of paper PMC8007513.
Where a name gives a salt, the structure may show the parent alone. ± gives the standard error. The campaign covered roughly 1,300 compounds. About 130 (10%) showed an effect of 50% or more. What follows is part of a selection rich in strong results, with near analogues and random picks from the rest.

Test system: Trichoderma virens ATCC 9645
Experiment: growth yield (OD600) with compound + IPBC relative to untreated control; higher = less growth inhibition
Settings: compound concentration: 100 uM, IPBC concentration: 200 ng/ml
In short: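 Library compounds (100 μM final), with or without a co-applied biocide (200 ng ml^−1), were added to 100 μl aliquots of Trichoderma virens ATCC 9645 spores at 15,000 spores ml^−1 in potato dextrose broth. Cultures were grown at 30 °C in 96-well plates, and OD600 was measured at 40 h and 72 h. Each growth value is a mean of duplicate screens, expressed relative to the control with neither agent.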

| Structure (SMILES) | growth yield (40 h) [%] | growth yield (72 h) [%] |
| --- | --- | --- |
| CN(CCCCCCCCCCN(C)C(=O)Oc1cccc([N+](C)(C)C)c1)C(=O)Oc1cccc([N+](C)(C)C)c1 [Demecarium bromide] + CCCCNC(=O)OCC#CI [3-iodo-2-propynyl butylcarbamate (IPBC)] | 3.97 ± 0.16 | 2.73 |
| CCCCC(=O)O[C@H]1CC[C@H]2[C@@H]3CCc4cc(O)ccc4[C@H]3CC[C@]12C [Estradiol Valerate] + CCCCNC(=O)OCC#CI [3-iodo-2-propynyl butylcarbamate (IPBC)] | 92.29 ± 0.48 | 92.2 ± 2.4 |
| Cc1[nH]cnc1CN1CCc2c(c3ccccc3n2C)C1=O [Alosetron hydrochloride] + CCCCNC(=O)OCC#CI [3-iodo-2-propynyl butylcarbamate (IPBC)] | 85.5 ± 1.3 | 87.89 ± 0.21 |
| O=[N+]([O-])O[C@H]1CO[C@H]2[C@@H]1OC[C@H]2O[N+](=O)[O-] [Isosorbide dinitrate] + CCCCNC(=O)OCC#CI [3-iodo-2-propynyl butylcarbamate (IPBC)] | 90.9 ± 7.6 | 94.4 ± 5.7 |
| O=c1oc2ccccc2c(O)c1Cc1c(O)c2ccccc2oc1=O [Dicumarol] + CCCCNC(=O)OCC#CI [3-iodo-2-propynyl butylcarbamate (IPBC)] | 92.3 ± 6.5 | 93.2 ± 3 |
| COc1ncnc(NS(=O)(=O)c2ccc(N)cc2)c1OC [Sulfadoxine] + CCCCNC(=O)OCC#CI [3-iodo-2-propynyl butylcarbamate (IPBC)] | 72.6 ± 2.4 | 84.7 ± 2.7 |
| NC(=O)C[S+]([O-])C(c1ccccc1)c1ccccc1 (stereo not given) [Modafinil] + CCCCNC(=O)OCC#CI [3-iodo-2-propynyl butylcarbamate (IPBC)] | 82 ± 3.5 | 93.5 ± 2.9 |
| O=C1O[C@H]([C@@H](O)CO)C(O)=C1O [Ascorbic acid] + CCCCNC(=O)OCC#CI [3-iodo-2-propynyl butylcarbamate (IPBC)] | 92.1 ± 0.95 | 96.28 ± 0.63 |
| O=C(C1CCCCC1)N1CC(=O)N2CCc3ccccc3C2C1 (stereo not given) [Praziquantel] + CCCCNC(=O)OCC#CI [3-iodo-2-propynyl butylcarbamate (IPBC)] | 71 ± 7.5 | 87.3 ± 3.8 |
| N#Cc1ccc(C(c2ccc(C#N)cc2)n2cncn2)cc1 [Letrozole] + CCCCNC(=O)OCC#CI [3-iodo-2-propynyl butylcarbamate (IPBC)] | 98.6 ± 8.1 | 98.5 ± 1.6 |
| CC(C)(C)NC[C@@H](O)COc1cccc2c1CCCC2=O [(+) -Levobunolol hydrochloride] + CCCCNC(=O)OCC#CI [3-iodo-2-propynyl butylcarbamate (IPBC)] | 97.8 ± 16 | 99.1 ± 12 |
| CNCC(O)c1ccc(O)cc1 (racemic) [(+,-)-Synephrine] + CCCCNC(=O)OCC#CI [3-iodo-2-propynyl butylcarbamate (IPBC)] | 81.3 ± 3.8 | 93.8 ± 6.3 |
| CCc1oc2ccccc2c1C(=O)c1cc(Br)c(O)c(Br)c1 [Benzbromarone] + CCCCNC(=O)OCC#CI [3-iodo-2-propynyl butylcarbamate (IPBC)] | 43.68 ± 0.16 | 99.3 ± 8.1 |
| c1ccc(-c2ccc(C(c3ccccc3)n3ccnc3)cc2)cc1 (stereo not given) [Bifonazole] + CCCCNC(=O)OCC#CI [3-iodo-2-propynyl butylcarbamate (IPBC)] | 4.92 ± 0.16 | 3.25 ± 0.1 |
| CN[C@@H]1[C@@H](O)[C@@H](O[C@@H]2[C@@H](O)[C@H](O[C@H]3OC(CN)=CC[C@H]3N)[C@@H](N)C[C@H]2N)OC[C@]1(C)O [Sisomicin sulfate] + CCCCNC(=O)OCC#CI [3-iodo-2-propynyl butylcarbamate (IPBC)] | 85.6 ± 3.6 | 91.9 ± 3.6 |
| Cc1ccccc1OCC(O)CO (stereo not given) [Mephenesin] + CCCCNC(=O)OCC#CI [3-iodo-2-propynyl butylcarbamate (IPBC)] | 93.7 ± 2.9 | 99 ± 0.63 |
| CCOc1ccc2c(c1)C(C)=CC(C)(C)N2 [Ethoxyquin] + CCCCNC(=O)OCC#CI [3-iodo-2-propynyl butylcarbamate (IPBC)] | 98.3 ± 17 | 98.9 ± 12 |
| CN(C)C(=O)Oc1cccc([N+](C)(C)C)c1 [Neostigmine bromide] + CCCCNC(=O)OCC#CI [3-iodo-2-propynyl butylcarbamate (IPBC)] | 83.4 ± 1.1 | 92.19 ± 0.52 |
| Oc1ncnc2[nH]ncc12 [Allopurinol] + CCCCNC(=O)OCC#CI [3-iodo-2-propynyl butylcarbamate (IPBC)] | 93.4 ± 4.8 | 94.28 ± 0.32 |
| Clc1ccc(C(Cn2ccnc2)OCc2csc3c(Cl)cccc23)c(Cl)c1 (stereo not given) [Sertaconazole nitrate] + CCCCNC(=O)OCC#CI [3-iodo-2-propynyl butylcarbamate (IPBC)] | 3.97 ± 0.16 | 3.57 ± 0.42 |

| Structure (SMILES) | growth yield (40 h) [%] | growth yield (72 h) [%] |
| --- | --- | --- |
| Cc1cc(N)c2ccccc2[n+]1CCCCCCCCCC[n+]1c(C)cc(N)c2ccccc21 [Dequalinium dichloride] + CCCCNC(=O)OCC#CI [3-iodo-2-propynyl butylcarbamate (IPBC)] | 3.81 | 2.94 |
| C#Cc1cccc(Nc2ncnc3cc(OCCOC)c(OCCOC)cc23)c1 [Erlotinib] + CCCCNC(=O)OCC#CI [3-iodo-2-propynyl butylcarbamate (IPBC)] | 98.2 ± 11 | 99.3 ± 3 |
| CCCCOc1ccc(OCCCN2CCOCC2)cc1 [Pramoxine hydrochloride] + CCCCNC(=O)OCC#CI [3-iodo-2-propynyl butylcarbamate (IPBC)] | 80.1 ± 2.2 | 94 ± 3.1 |
| COc1cc2ncnc(Nc3ccc(F)c(Cl)c3)c2cc1OCCCN1CCOCC1 [Gefitinib] + CCCCNC(=O)OCC#CI [3-iodo-2-propynyl butylcarbamate (IPBC)] | 16.4 ± 5.2 | 10.5 ± 0.63 |
| CC(C)OC(=O)CCC/C=C\C[C@@H]1[C@@H](CC[C@@H](O)CCc2ccccc2)[C@H](O)C[C@@H]1O [Latanoprost] + CCCCNC(=O)OCC#CI [3-iodo-2-propynyl butylcarbamate (IPBC)] | 90.5 ± 1.9 | 93 ± 3.9 |
| NS(=O)(=O)c1cc2c(cc1Cl)NC(C(Cl)Cl)NS2(=O)=O (stereo not given) [Trichlormethiazide] + CCCCNC(=O)OCC#CI [3-iodo-2-propynyl butylcarbamate (IPBC)] | 97.5 ± 16 | 97.3 ± 12 |
| C[C@]12C/C(=C/O)C(=O)C[C@@H]1CC[C@@H]1[C@@H]2CC[C@@]2(C)[C@H]1CC[C@]2(C)O [Oxymetholone] + CCCCNC(=O)OCC#CI [3-iodo-2-propynyl butylcarbamate (IPBC)] | 112 ± 14 | 105 ± 9.2 |
| CCCC(C)C1(CC)C(=O)NC(=O)NC1=O (stereo not given) [Pentobarbital] + CCCCNC(=O)OCC#CI [3-iodo-2-propynyl butylcarbamate (IPBC)] | 87.4 ± 2.9 | 94.2 ± 2.7 |
| CC(=O)NCCCS(=O)(=O)O [Acamprosate calcium] + CCCCNC(=O)OCC#CI [3-iodo-2-propynyl butylcarbamate (IPBC)] | 102.9 ± 0.32 | 94.3 ± 2.4 |
| CCC(C)(CN(C)C)OC(=O)c1ccccc1 (stereo not given) [Amyleine hydrochloride] + CCCCNC(=O)OCC#CI [3-iodo-2-propynyl butylcarbamate (IPBC)] | 88 ± 1.3 | 92 ± 2 |
| CO[C@@H]1[C@@H](OC(N)=O)[C@@H](O)[C@H](Oc2ccc3c(O)c(NC(=O)c4ccc(O)c(CC=C(C)C)c4)c(=O)oc3c2C)OC1(C)C [Novobiocin sodium salt] + CCCCNC(=O)OCC#CI [3-iodo-2-propynyl butylcarbamate (IPBC)] | 91.7 ± 12 | 115 ± 14 |
| CC(=O)CC(c1ccccc1)c1c(O)c2ccccc2oc1=O (stereo not given) [Warfarin] + CCCCNC(=O)OCC#CI [3-iodo-2-propynyl butylcarbamate (IPBC)] | 88.5 ± 2.1 | 93.03 ± 0.1 |
| C[C@]12C=CC(=O)C=C1CC[C@@H]1[C@@H]2C(=O)C[C@@]2(C)[C@H]1CC[C@]2(O)C(=O)CO [Prednisone] + CCCCNC(=O)OCC#CI [3-iodo-2-propynyl butylcarbamate (IPBC)] | 90.9 ± 1.9 | 91.5 ± 1.3 |
| CCN(C)C(=O)Oc1cccc([C@H](C)N(C)C)c1 [Rivastigmine] + CCCCNC(=O)OCC#CI [3-iodo-2-propynyl butylcarbamate (IPBC)] | 97.1 ± 4 | 95.1 ± 3.7 |
| C/C=C(/C(=C/C)c1ccc(O)cc1)c1ccc(O)cc1 [Dienestrol] + CCCCNC(=O)OCC#CI [3-iodo-2-propynyl butylcarbamate (IPBC)] | 94.8 ± 3.3 | 93.8 ± 2.3 |
| C[C@]1(Cn2ccnn2)[C@H](C(=O)O)N2C(=O)C[C@H]2S1(=O)=O [Tazobactam] + CCCCNC(=O)OCC#CI [3-iodo-2-propynyl butylcarbamate (IPBC)] | 84.5 ± 0.95 | 87.15 ± 0.32 |
| C[C@@H]1CN([C@H]2CC[C@](C#N)(c3ccc(F)cc3)CC2)CC[C@]1(C(=O)O)c1ccccc1 [Levocabastine hydrochloride] + CCCCNC(=O)OCC#CI [3-iodo-2-propynyl butylcarbamate (IPBC)] | 118 ± 11 | 111 ± 7.3 |
| COc1ccc(Cl)cc1C(=O)NCCc1ccc(S(=O)(=O)NC(=O)NC2CCCCC2)cc1 [Glibenclamide] + CCCCNC(=O)OCC#CI [3-iodo-2-propynyl butylcarbamate (IPBC)] | 101 ± 6.8 | 108 ± 5.5 |
| C=C1c2cccc(O)c2C(=O)C2=C(O)[C@]3(O)C(=O)C(C(N)=O)=C(O)[C@@H](N(C)C)[C@@H]3[C@@H](O)[C@H]12 [Methacycline hydrochloride] + CCCCNC(=O)OCC#CI [3-iodo-2-propynyl butylcarbamate (IPBC)] | 94.2 ± 1.8 | 93.7 ± 0.94 |
| CCc1c(C)[nH]c2c1C(=O)C(CN1CCOCC1)CC2 (stereo not given) [Molindone hydrochloride] + CCCCNC(=O)OCC#CI [3-iodo-2-propynyl butylcarbamate (IPBC)] | 102 ± 13 | 101 ± 8.9 |
